Shiga toxin inh: blocks Shiga toxin action in Vero cells; Vero cells, Shiga toxin protein synthesis inhibition reporter; inhibition, % at 38.7 µM; hit rate 9.2% among 290,000; AID 2315; in the data active = inhibition mostly above about 28%, no sharp cut-off; inactive = mostly below about 43%; also: 0% is about no effect
LmPK inhibitor: blocks Leishmania mexicana pyruvate kinase activity; Q27686; purified LmPK, Kinase-Glo ATP luminescence, 1 h; Potency, µM (top dose mostly 57.5 µM), for the others: at the highest dose activity change, negative = inhibition, most hits filed as inhibitors; hit rate 0.37% among 290,000; AID 1721; also: potency is read from the fitted curve at half-maximal effect; % is scaled to controls: 0 for no effect and ±100 for the full control effect
Target sequence (Q27686 whole entry, looked up): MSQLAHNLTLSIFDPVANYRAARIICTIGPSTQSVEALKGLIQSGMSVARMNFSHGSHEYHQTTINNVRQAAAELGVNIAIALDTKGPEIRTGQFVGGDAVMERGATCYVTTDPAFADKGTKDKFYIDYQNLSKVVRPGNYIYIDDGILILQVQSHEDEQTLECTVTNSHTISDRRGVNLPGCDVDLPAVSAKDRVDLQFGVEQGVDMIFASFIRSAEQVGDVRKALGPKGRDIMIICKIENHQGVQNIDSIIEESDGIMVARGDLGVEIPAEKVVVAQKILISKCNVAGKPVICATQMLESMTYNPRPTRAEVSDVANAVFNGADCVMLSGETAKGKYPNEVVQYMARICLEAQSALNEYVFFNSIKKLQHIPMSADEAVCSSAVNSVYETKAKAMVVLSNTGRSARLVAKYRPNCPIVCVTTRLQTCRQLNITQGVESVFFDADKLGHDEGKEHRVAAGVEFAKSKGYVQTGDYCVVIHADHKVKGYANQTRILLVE
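0.1 nM LmPK, 0.5 mM PEP, 0.1 mM ADP; 50 mM imidazole pH 7.2, 7 mM MgCl2, 50 mM KCl; 1 h RT. Kinase-Glo luminescence readout, normalized to no-enzyme (full inhibition) and uninhibited wells.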
Cycloheximide cs: counter-screen for Shiga toxin inhibitors: cycloheximide protein synthesis inhibition; AID 2314; cell reporter, cycloheximide protein synthesis inhibition counterscreen; hit rate 12% among 300,000; max response, %; in the data active = max response mostly above about 13%, no sharp cut-off; inactive = mostly below about 14%; also: read at 38.3 µM for the half of the compounds with a filed dose; 0% is about no effect
Giardia FBPA inh: Giardia lamblia aldolase inhibition; purified Giardia FBPA; AID 2451; hit rate 0.71% among 290,000; Potency, µM (titrated, usually from 59.6 µM), inactives show at the highest dose activity, negative = inhibition, hits mostly inhibitors; also: potency is read from the fitted curve at half-maximal effect; % is scaled to controls: 0 for no effect and ±100 for the full control effect; nearly all actives have a fitted effect of over 55% in size
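Giardia FBPA (40 nM reagent) was preincubated 10 min at RT with compound (up to 57.5 uM final), then substrate plus GAPDH/TPI/NAD/arsenate coupling system with diaphorase/resazurin was added; resorufin fluorescence (525/598 nm) was read after 20 min.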
TbPYK inhibitor: T. brucei pyruvate kinase inhibition. Q57TT1. TbPYK enzyme, Kinase-Glo Plus ATP luminescence, 45 min. Potency, µM (doses to about 76.8 µM), inactives show at the highest dose activity, negative = inhibition, usual class: inhibitors. hit rate 0.12% among 410,000. AID 624173; also: potency is read from the fitted curve at half-maximal effect; % is scaled to controls: 0 for no effect and ±100 for the full control effect; nearly all actives have a fitted effect of over 50% in size
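ADP (130 uM final) triggers the TbPYK reaction after compound addition; incubation is 45 min at room temperature. Kinase-Glo Plus is then added and luminescence imaged. Normalized data are fitted to concentration-effect curves.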
RE007 growth inh: less growth of the S. pombe RE007 Vpr strain; S. pombe RE007 Vpr strain, BacTiter-Glo ATP luminescence, 24 h; Potency, µM (series often up to 92.2 µM), for inactives: at the highest dose activity change, negative = less growth, actives largely listed as inhibitors; hit rate 0.21% among 360,000; active = well fitted falling curve with a large enough effect; inconclusive = small, poorly fitted or top-dose-only effect; inactive = no such curve, though single readings can be large or run the other way; also: potency is read from the fitted curve at half-maximal effect; % is scaled to controls: 0 for no effect and ±100 for the full control effect; nearly all actives have a fitted effect of over 50% in size
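Fission yeast strain RE007, carrying one chromosomally integrated HIV-1 vpr copy, was seeded at OD 0.01 in PMG+AL medium with 23 nL pinned compound. After 24 h at 30 °C and 99% humidity, viability was read by BacTiter-Glo luminescence.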
Numbers without * were called inactive; ? = inconclusive; · = not tested or not shown; + = active, no number; [ ] = dose if it differs, or a comment. This is one part of a sample in which hits are shown more often than they occur. Unless noted, calls follow the shape of the dose curve; as a rule, active = well fitted curve in the direction sought with a large enough effect; inconclusive = small, poorly fitted or top-dose-only effect, or another doubt; inactive = no such curve, though single readings can be large; an effect the other way counts as inactive or inconclusive.

SMILES	Shiga toxin inh	LmPK inhibitor	Cycloheximide cs	Giardia FBPA inh	TbPYK inhibitor	RE007 growth inh
C=CC1=C(C(=O)O)N2C(=O)[C@@H](NC(=O)C(N=O)c3csc(N)n3)[C@H]2SC1 (some centres not stated)	-4	·	3	16µM*	-7%	·
CCOc1ccc(OCc2ccc(C(=O)N3CCCC(C)C3)cc2)cc1 (configuration not stated)	101*	2%	41*	7%	1%	19%
COc1ccc(OC)c(NC(=O)c2noc3c2CCCC3)c1	·	·	·	·	0%	·
CCOC(=O)c1ccc(Cn2cnc3ccccc3c2=O)cc1	23	3%	11	-1%	?	17%
Cc1cc(C)nc(SCc2ccc(Cl)cc2)n1	7	-4%	-3	-6%	-3%	1%
C=CCNC(=S)NNC(=O)c1ccc(C)c(Cl)c1	-6	4%	6	5%	-7%	4%
O=C(Nc1ccc(C(=O)O)cc1)/C(=C\C=C\c1ccccc1)NC(=O)c1ccccc1Br	6	-3%	7	2%	-2%	9%
c1ccc2nc3c(nc2c1)c1ccccc1n3CCN1CCOCC1	42*	2%	14	-26%	0%	-3%
Cc1ccc(C(C)C)c(OCc2ccc(C(=O)N/N=C/c3cccc(O)c3O)cc2)c1	+	3%	29*	?	-4%	?
O=C1/C(=C\c2ccc3ccccc3c2)CCCc2ccccc21	73*	-16%	60*	-9%	-5%	-6%
CC(C)(C)CC(=O)NC(=S)NCCc1ccccc1	62	-4%	30*	-1%	-2%	-14%
O=C(CCOc1ccccc1)Nc1cccc([N+](=O)[O-])c1	50*	2%	20*	-3%	0%	17%
Cc1ccc(-c2nc(Nc3ccc(O)cc3)c3ccccc3n2)cc1	56	0%	14*	9%	-8%	-15%
O=[N+]([O-])c1ccc2oc(-c3ccccc3)nc2c1	69*	1%	35*	5%	2%	?
CCCCOCCCNC(=O)C[C@@H]1C[C@@]2(C(=O)OCC)CCCC=C2N(CCc2ccc(OC)c(OC)c2)C1=O	·	·	·	·	·	-3%
C=CCNC(=O)c1ccc(N(CC=C)S(C)(=O)=O)cc1	0	1%	-1	0%	-1%	3%
Cc1cccc(C2C=C(c3ccc(C)c(C)c3)Nc3nnnn32)c1 (configuration not stated)	·	·	·	·	1%	·
O=C(NCc1ccccc1Cl)c1cc2c(s1)-c1ccc(Cl)cc1SC2	·	·	·	·	-9%	·
O=C(OCC#CCSc1nc2ccccc2o1)c1cc2ccccc2o1	32	3%	15*	0%	3%	11%
COc1ccccc1/C=N/Nc1cc(C)nc(N2CCOCC2)n1	22	2%	24*	2%	-1%	-4%
Cc1ccc(NC(=O)c2noc3c2CCCCC3)cc1	83*	-7%	67*	8%	11%	-1%
O=C(/C=C/c1ccc2ccccc2n1)N1CCN(c2ccccc2)CC1	13	3%	-2	-4%	-3%	0%
CCn1cc(Br)c(C(=O)Nc2ccc(F)c(Cl)c2)n1	73*	-3%	54*	1%	-12%	?
Cc1cc(C)n(-c2nc(C)c(C)c(=O)n2CC(=O)Nc2cccc([N+](=O)[O-])c2)n1	·	·	·	·	1%	·
OC(COc1ccc2cc(Br)ccc2c1)CN1CCOCC1 (configuration not stated)	37*	0%	11	0%	1%	?
SMILES	Shiga toxin inh	LmPK inhibitor	Cycloheximide cs	Giardia FBPA inh	TbPYK inhibitor	RE007 growth inh
CC(=O)c1ccc(N2CCN(c3ncccn3)CC2)cc1	48	0%	29*	10%	-2%	-8%
CCC(=O)NCc1ccc2[nH]c(C)cc2c1	2	-6%	-1	?	2%	5%
CN(C(=O)COC(=O)c1cccnc1Nc1ccccc1F)C1CCS(=O)(=O)C1 (configuration not stated)	65*	?	28*	0%	-2%	3%
CNC(=O)c1cc2ccccc2o1	3	0%	1	1%	5%	-4%
O=C(NC1CCCC1)c1cc(-c2ccccc2Cl)on1	107*	-2%	43*	-13%	8%	0%
Cc1ccc(CSc2nc3ccncc3n2Cc2nc(-c3ccccc3C)oc2C)cc1	·	·	·	·	-9%	·
CCc1nn(Cc2c(C)cc(C)cc2C)c(=O)c2cc3cc(C)ccc3n12	·	·	·	·	1%	·
O=C(c1cc(Cl)ccc1OCc1ccccc1)N1CCOCC1	26	0%	20*	12%	-6%	61%
O=C(COC(=O)c1cccc(S(=O)(=O)N2CCOCC2)c1)NCc1ccccc1	·	·	·	·	-12%	-25%
Cc1cc(C(=O)NCc2ccccc2)c2c(C)nn(-c3cccc(F)c3)c2n1	·	·	·	·	1%	·
CCOC(=O)N1CCN(Cc2nc(CC3CC3)no2)CC1	34*	-1%	27*	2%	5%	-13%
COc1ccc(C2Nc3ccccc3C(=O)N2Cc2ccccc2)cc1COc1ccccn1 (configuration not stated)	-13	0%	-4	-7%	-6%	0%
CC1(C)CC(=O)C(N=Nc2cccc([N+](=O)[O-])c2)=C(O)C1	63*	-30%	45*	2%	-3%	14%
C[C@H]1Cc2c(COc3ccccc3)nc3c(c2CO1)CN(S(=O)(=O)c1ccc(Cl)c2nonc12)CC3	·	-4%[11.5 µM]	·	-1%[12.9 µM]	·	·
O=C(/C=C/c1cccs1)NC(=S)Nc1ccccc1	123*	1%	32*	-15%	4%	-19%
CC(=O)Nc1ccc(-c2nnc(SCC(=O)c3ccc4c(c3)Cc3ccccc3-4)n2C)cc1	21	3%	9	3%	-19%	-20%
Cn1c(=O)c2c(-c3ccccc3)n3c4ccccc4nc(-c4ccccc4)c3c2n(C)c1=O	·	·	·	·	0%	·
Cc1cccn2c(=O)c(-c3nnn[nH]3)cnc12	·	·	·	·	-2%	·
Cc1[nH]c2ccccc2c1C(=O)/C=C\c1ccccc1Cl	24*	-1%	36*	-13%	7%	-6%
CNS(=O)(=O)c1cccc(C(=O)OCC(=O)c2cc(C)n(CC3CCCO3)c2C)c1 (configuration not stated)	·	·	·	·	5%	1%
CN(CC(=O)Nc1ccccc1Cl)CC(=O)Nc1sc2c(c1C(N)=O)CCC2	·	·	·	·	-4%	-13%
O=C(Nc1ccc(-c2nc3ccccc3o2)c(O)c1)c1ccccc1	·	·	·	·	-11%	·

Assay outcomes from PubChem.
